Rows were chosen to be rich in hits. Some 12% of all compounds tested hit in one or more screens of this group.
BAZ2B block: BAZ2B (human) inhibition. actives 4.4% (n = 360,000). AlphaScreen BAZ2B-H3K14Ac peptide displacement. Potency, µM (titrated, usually from 114 µM), without a hit: top-dose activity change, negative = inhibition, actives largely listed as inhibitors. Q9UIF8. AID 504333; further: on the % scale 0 is the no-effect control and ±100 the full control effect; nearly all actives have a fitted effect of over 60% in size
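Inhibition is scored as reduced AlphaScreen emission. The BAZ2B/b-H3(5-23)K14Ac complex (50 nM each) in PBS pH 7.4, 0.01% Tween-20 meets compound (up to 110 uM) for 30 min at RT before bead addition.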
G9a inh: G9a (human) methyltransferase inhibition; G9a H3K9 monomethylation, AlphaScreen, 2 h; Potency, µM (highest dose often 102 µM), for the others: at the top dose activity, negative = inhibition, actives largely listed as inhibitors; actives 8.8% (n = 350,000); AID 504332; further: on the % scale 0 is the no-effect control and ±100 the full control effect; nearly all actives have a fitted effect of over 75% in size
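Chemiluminescent proximity detection of H3K9 monomethylation, read after 10 min bead incubation in the dark. Reaction: 20 nM G9a, 500 nM biotin-H3K9 peptide, 20 uM SAM cofactor, 2 h, room temperature, following 15 min enzyme-compound preincubation.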
HP1b chromo inh: HP1-beta chromodomain-methylated histone interaction inhibition; P83916; AlphaScreen HP1-beta / biotin-H3K9me3 peptide binding; Potency, µM (highest dose often 114 µM), for the others: at the top dose activity change, negative = inhibition, most hits filed as inhibitors; actives 0.56% (n = 390,000); AID 540317; further: nearly all actives have a fitted effect of over 70% in size
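Compound inhibition of the preformed complex between 50 nM HP1-beta and 50 nM biotinylated H3K9me3 peptide was read by AlphaScreen. Buffer was PBS pH 7.4 with 0.01% Tween-20. Incubations ran 30 min at room temperature, with 10 ug/mL donor/acceptor beads.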
Sfp PPTase inh: blocks B. subtilis Sfp PPTase activity. Biochemical Sfp PPTase activity, qHTS. Potency, µM, for the others: largest response in the series, negative = inhibition, actives largely listed as inhibitors. actives 3.5% (n = 310,000). AID 1490;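 further: the enzyme is Sfp with the accession as filed and its product quenches rhodamine fluorescence; 0% = enzyme reaction without inhibitor and -100% = no enzyme wells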
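Step 1, compound plus 15 nM Sfp-PPTase, 15 min, room temperature. Step 2, add rhodamine-CoA (5 uM) and BHQ-2-YbbR (12.5 uM). Step 3, read 525/598 nm fluorescence at 0 and 30 min.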
JMJD2A Tudor inh: inhibitors of human JMJD2A Tudor domain; O75164; AlphaScreen JMJD2A-Tudor / H3K4me3 peptide binding; Potency, µM (top dose mostly 114 µM), for the others: at the top dose activity change, negative = inhibition, hits mostly inhibitors; actives 4.4% (n = 390,000); further: on the % scale 0 is the no-effect control and ±100 the full control effect; nearly all actives have a fitted effect of over 50% in size
TDP1 block: TDP1 (human) enzyme inhibition; Potency, µM (series often up to 130 µM), without a hit: at the top dose activity change, negative = inhibition, most hits filed as inhibitors; AID 485290; recombinant TDP1, AlphaScreen DNA substrate cleavage; actives 0.28% (n = 350,000); Q9NUW8; further: on the % scale 0 is the no-effect control and ±100 the full control effect; nearly all actives have a fitted effect of over 40% in size
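Recombinant E. coli-expressed Tdp1 (1 nM) preincubated with compound 15 min at RT, then 5'-biotin/3'-phosphotyrosine-FITC DNA substrate (15 nM) added for 5 min. AlphaScreen beads (10 ug/ml) added, 10 min RT; tyrosine-FITC cleavage read as signal loss.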
An asterisk follows results filed as active; ? = inconclusive; . = no result shown; ! = not active in a repeat; [ ] = dose if it differs, or a comment. The call rests on the fitted dose curve; in most records, active means well fitted curve in the direction sought with a large enough effect; inconclusive means small, poorly fitted or top-dose-only effect, or another doubt; inactive means no such curve, though single readings can be large; an effect the other way counts as inactive or inconclusive. Potency means the concentration at half of the fitted maximal effect.

SMILES	BAZ2B block	G9a inh	HP1b chromo inh	Sfp PPTase inh	JMJD2A Tudor inh	TDP1 block
Cc1ccc(-n2ncc3c2CC(C)(C)CC3NC(=O)c2ccccn2)cc1 (centres undefined)	?	3%	29%	0%	-30%	1%
NC(=O)c1cc(-c2csc(NCCc3ccccc3)n2)ccc1O	56µM*	35µM*	?	?	?	13%
Cc1ccc2c(=O)cc(C(=O)NCc3ccccc3)oc2c1C	4%	-1%	29%	2%	-11%	.
O=[N+]([O-])c1ccc(/C=N/n2cnc3ccccc32)s1	-34%	-15%[59 µM]	-1%	29%	-32%	3%
Cc1ccc(C(=O)N/C(=C/c2ccco2)C(=O)N2CCCCCC2)cc1	-8%	71µM*	-20%	-5%	-31%	.
Cc1ccc(/C=C/C(=O)OCC(=O)Nc2ccc3[nH]c(=O)[nH]c3c2)o1	6%	40µM*	16%	.	-16%	4%[0.505 µM]
CC(=O)Nc1cccc(Nc2nc(-c3ccccc3F)nc3ccccc23)c1	1%	5%	38%	6%	-12%	3%
Cc1n[nH]c(C)c1CCCCOc1ccccc1	-20%	50µM*	13%	5%	-32%[57.1 µM]	10%
CCOC(=O)c1[nH]cnc1C(=O)N[C@@H](C)c1ccccc1	56µM*	7%[0.501 µM]	33%	.	-20%	1%
Cn1c(-c2cnn(-c3ccccc3)c2N)n[nH]c1=S	-10%	28µM*	39%	?	?	6%
COc1cc(OC)c(NC(=O)c2noc3c2CSc2ccccc2-3)cc1Cl	18%	1.6µM*	61%	.	2%	0%
O=C(N/C(=C\c1ccco1)C(=O)N1CCCC1)c1cccs1	5%	?	-1%	?	-6%	0%
COCCSc1ccccc1C(=O)Nc1ccc(Br)cc1	-19%	20µM*	37%	-19%	11%	0%
COc1cc2ccc(=O)oc2c(O)c1O	.	.	0%	40µM*!	6.3µM*	-2%
CN(C)Cc1c(O)ccc2ccccc12	-18%	7.9µM*	36%	6%	5%[11.4 µM]	9%
O=C(/C=C/c1ccc(O)c(O)c1)OCCc1ccccc1	.	3.5µM*	-24%	?	89µM*	13%
CCOc1ccc2cc(S(=O)(=O)n3ccnc3C)ccc2c1	-33%	?	32%	40µM*	-18%	4%
Cc1ccc(C)c(N(C)C(=O)c2ccc3c(=O)n4c(nc3c2)CCCCC4)c1	-14%	5%	39%	10%	2%	2%
Cc1sc(NC(=S)NC(=O)c2ccccc2)c(C#N)c1C	.	.	-2%	.	-16%	.
CNC1CCC(c2ccc(Cl)c(Cl)c2)c2ccccc21 (centres undefined)	.	-41%[2.33 µM]	.	-18%	.	8%[56.1 µM]
COCCSc1ccccc1C(=O)Nc1cc(C)on1	?	1.1µM*	?	32µM*	-19%	13%
C=CCN=C1SC(C)(C)C(=O)N1S(=O)(=O)c1ccc(C)cc1	.	-1%	61%	-3%	15%	3%
N#Cc1nc(COc2ccccc2F)oc1NCc1ccc(F)cc1	?	35µM*	-8%	30%	-30%	5%
Cc1ccccc1-n1c(SCC(=O)O)nc2sc3c(c2c1=O)CCCC3	-3%	4%	41%	10%	?	.
